A selection: hits, their analogues and other compounds. The true share with any hit is near 4.3%.
D3 antag: antagonists of human D3 dopamine receptor; AID 652054; actives 2.5% (n = 360,000); D3R cells, DiscoveRx beta-arrestin luminescence, antagonist mode; hits give low values; P35462; max response, negative = inhibition, %; in the data active = max response below about -50%; inconclusive = no clear call, values can overlap the other calls
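Cells expressing the human receptor were seeded at 1500 cells/well, incubated overnight at 37 degrees C in 5% CO2, then exposed to library compounds with dopamine controls for 90 minutes at 37 degrees C before luminescent detection.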
GLP1R inv ag: inverse agonists of human GLP-1 receptor; HEK293 GLP-1R CRE-luciferase, luminescence, 24 h; GLP-1R form is constitutively active; Potency, µM (titrated, usually from 38.3 µM), actives largely listed as inhibitors; actives 1.6% (n = 410,000); also: nearly all actives have a fitted effect of over 55% in size
Target sequence (P43220 whole entry, looked up): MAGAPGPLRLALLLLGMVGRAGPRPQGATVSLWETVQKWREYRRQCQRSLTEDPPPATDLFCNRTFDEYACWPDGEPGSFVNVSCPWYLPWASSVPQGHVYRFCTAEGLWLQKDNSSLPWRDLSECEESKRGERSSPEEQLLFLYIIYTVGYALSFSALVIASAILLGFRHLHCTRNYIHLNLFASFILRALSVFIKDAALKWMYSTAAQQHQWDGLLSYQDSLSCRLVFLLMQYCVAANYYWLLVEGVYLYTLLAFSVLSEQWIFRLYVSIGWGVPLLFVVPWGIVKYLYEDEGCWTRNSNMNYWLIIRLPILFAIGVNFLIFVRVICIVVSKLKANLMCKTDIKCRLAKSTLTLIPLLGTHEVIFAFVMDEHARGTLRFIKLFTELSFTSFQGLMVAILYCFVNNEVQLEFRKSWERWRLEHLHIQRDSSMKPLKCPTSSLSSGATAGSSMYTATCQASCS
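Luminescence readout: a drop in cAMP-driven luciferase signal flags inverse agonism at a constitutively active GLP-1R stably expressed in HEK293. Compound exposure lasted 24 hr at 37 deg C, 5% CO2.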
GLP1R ag: GLP-1 receptor (human) agonism | P43220 | HEK293 GLP-1R CRE-luciferase, luminescence, 4-6 h; cells express a hypersensitive GLP-1R form | Potency, µM (top dose mostly 45.6 µM), most hits filed as activators | actives 0.007% (n = 380,000) | AID 624172
DRD3 agonist: D3 dopamine receptor (human) agonism; actives 0.58% (n = 410,000); AID 652048; P35462; D3R DiscoveRx beta-arrestin cells, luminescence, 90 min; max activation, %; in the data active = max activation above about 30%
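Agonist mode: compounds and dopamine controls were applied to plated cells for 90 min at 37 degrees C after an overnight attachment at 1500 cells/well. Luminescent read-out followed 30 - 60 minutes at room temperature with DiscoveRx detection reagent.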
Each line names hits and unclear results; the compound was inactive in the other large screens. Unless noted, calls follow the shape of the dose curve; as a rule, active = well fitted curve in the direction sought with a large enough effect; inconclusive = small, poorly fitted or top-dose-only effect, or another doubt; inactive = no such curve, though single readings can be large; an effect the other way counts as inactive or inconclusive.

Cc1ccc(N(CC(=O)Nc2ccc(Br)c(C)c2)S(=O)(=O)c2cccs2)cc1	none (no result: D3 antag)
Cc1cc(N/N=C/c2ccc(O)cc2)c2cccc(C)c2n1	D3 antag -72, GLP1R inv ag inconclusive
COc1ccc(-c2csc(N(CCCN(C)C)C(=O)c3ccccc3F)n2)cc1	D3 antag inconclusive, GLP1R inv ag inconclusive
Cc1cc2c(cc1C)N(CC(=O)N1CCCC1)C(=O)CC(c1ccccc1)=N2	D3 antag -75
COc1cc(OC)c(NC(=O)N2CCc3c(sc4c3CCCC4)C2c2ccccc2)cc1Cl (centres undefined)	none (no result: D3 antag, GLP1R ag)
CN(C)S(=O)(=O)c1ccc(C(=O)NC2CC(=O)N(c3ccc4c(c3)OCCO4)C2)cc1 (centres undefined)	none (no result: D3 antag)
CCc1ccc(-c2cc(C)no2)cc1S(=O)(=O)NC(C)Cc1ccco1 (centres undefined)	GLP1R inv ag 3.5µM
Cc1ccccc1NC(NC(=O)OCCn1c([N+](=O)[O-])cnc1C)C(Cl)(Cl)Cl (centres undefined)	D3 antag -63
CC(=O)SCC(CC(=O)c1ccc(C)cc1)C(=O)O (centres undefined)	none (no result: D3 antag, GLP1R inv ag)
O=C(NC(c1ccc(-c2ccccc2)cc1)c1cnccn1)C1CCN(CCOc2ccc(F)cc2)CC1 (centres undefined)	GLP1R inv ag inconclusive
CCC(=O)N1c2ccccc2CC1C(=O)NCCN1CCN(c2cccc(C)c2C)CC1 (centres undefined)	none (no result: D3 antag, GLP1R ag)
COc1ccc(C(=O)NC(=S)Nc2ccc(Cl)c(C(=O)O)c2)cc1	none
Cc1ccc(-c2cc(C(=O)N3CCN(S(=O)(=O)c4ccc(Br)cc4)CC3)[nH]n2)cc1C	none (no result: D3 antag, GLP1R ag)
COc1ccccc1CN1[C@@H](CC(=O)O)c2ccccc2S1(=O)=O	D3 antag -53.6
CC(C)CCNc1ncnc2c1nnn2Cc1ccccc1	none
CCC(c1nnnn1-c1ccc2c(c1)OCCO2)N1CCN(CCN2CCOCC2)CC1 (centres undefined)	none
COc1cc2c(cc1OC)C1Cc3ccc(OC)c(OC)c3CN1CC2 (centres undefined)	D3 antag inconclusive
CC1=C(C(=O)Nc2c(C)cc(C)cc2C)C2(CCN(C(C)C)CC2)OC1=O	none (no result: D3 antag, GLP1R ag)
CCN1CCN(c2oc(COc3ccc(-c4ccccc4)cc3)nc2C#N)CC1	D3 antag -80, GLP1R inv ag inconclusive
O=[N+]([O-])c1cccc(C=NN=C2c3ccccc3-c3ccccc32)c1	none
COc1ccc(OC)c(NC(=O)C2CCN(c3cc(-c4ccccc4)nc4ncnn34)CC2)c1	none
Cc1noc(C)c1C(=O)N1CCC1(C)C(=O)NS(=O)(=O)c1ccc(Cl)cc1 (centres undefined)	none
COc1cc(OC)c(C2C=C(c3ccc(C)cc3)Nc3c(C(=O)Nc4ccccc4)cnn32)cc1OC (centres undefined)	none (no result: D3 antag, GLP1R ag)
CCn1c(SCC(=O)N2CCCc3ccccc32)nnc1-c1c[nH]c2ccccc12	D3 antag -51, GLP1R inv ag 2.5µM
Cc1ccc(C(=O)NC(Cc2ccccc2C(F)(F)F)C(=O)O)cc1 (centres undefined)	D3 antag inconclusive, DRD3 agonist 40
CCOc1ccccc1NC(=O)c1ccc(CN2CCc3ccccc3C2)cc1	D3 antag -70.2, GLP1R inv ag inconclusive
CCc1ccc(S(=O)(=O)c2nnn3c2nc(NCc2cccc(OC)c2)c2cc(Cl)ccc23)cc1	none (no result: D3 antag, GLP1R ag)
Cc1nccn1C[C@@H]1CCc2c(c3ccccc3n2C)C1=O	D3 antag -79.1
COc1ccc(-n2nnnc2C(C2CC2)N2CCN(C/C=C/c3ccccc3)CC2)cc1 (centres undefined)	D3 antag -80.9, GLP1R inv ag inconclusive
COc1cc(CN2CC(=O)N(c3ccc(C)c(Cl)c3)C2=S)cc(OC)c1OC	GLP1R inv ag 8.91µM
CCS(=O)(=O)c1nc(S(=O)(=O)c2ccc(C)cc2)c(NCCCOC)s1	none (no result: D3 antag, GLP1R ag)
COc1ccc(OC)c(S(=O)(=O)NC(=O)C2(C)CCN2C(=O)Cc2ccccc2)c1 (centres undefined)	none
O=[N+]([O-])c1cccc(C2NCC(c3ccccc3Cl)c3c2[nH]c2ccccc32)c1 (centres undefined)	D3 antag -64, GLP1R inv ag inconclusive
O=C(O)c1ccc(NC2=C/C(=N/S(=O)(=O)c3cccs3)c3ccccc3C2=O)cc1	D3 antag -84, GLP1R inv ag inconclusive
Cc1cccc(C)c1-n1nnnc1C(C1CC1)N1CCN(C/C=C/c2ccccc2)CC1 (centres undefined)	D3 antag -78.8, GLP1R inv ag inconclusive
CCOc1ccc(NC(=O)CN2CCN(c3ccccc3C)CC2)cc1S(=O)(=O)N1CCCC1	D3 antag -62, GLP1R inv ag inconclusive
O=C(CSc1ccccc1)NCc1ccc2c(c1)CCN2C(=O)c1ccc(Cl)cc1	none (no result: D3 antag, GLP1R ag)
O=C(Cc1ccc(Cl)cc1)Nc1nnc2n1CCS2	none (no result: D3 antag)
COc1ccccc1/C=C/C1(C(=O)NC2CCCC2)CC(=O)N1c1ccc(F)cc1 (centres undefined)	GLP1R inv ag 3.5µM
